# Data taken from PubChem BioAssay AID2284202 (EPA ToxCast).
# Calls of active or inactive are those of the source. Rule for the calls: active = hit-call score of the fitted dose curve at least 0.9, where 1 is the maximum; inactive = score below 0.9.
# Biological target: human Dopamine Transporter (DAT), SLC6A3 (gene 6531) (UniProt Q01959)
# Assay: ERF_FR_TR_hSLC6A3: Eurofins (ERF) Radioligand Binding LeadHunter Assay for human Dopamine Transporter (DAT) Antagonism, conducted at France lab site
# Method: ERF_FR_TR_hSLC6A3 is a biochemical, single-readout assay that uses extracted gene-proteins in a cell-free assay. Measurements were taken 2 hour after chemical dosing in a 96-well plate. See DAT Human Dopamine Transporter Binding (Antagonist Radioligand) Assay, Cerep.ERF_FR_TR_hSLC6A3 is an assay component calculated from the ERF_FR_TR_hSLC6A3 assay. It is designed to measure radioligand binding using a type of binding reporter as detected by scintillation counting with radiometry technology.Data from the assay component ERF_FR_TR_hSLC6A3 was analyzed at the assay endpoint, ERF_FR_TR_hSLC6A3, in the positive analysis fitting direction relative to DMSO as the negative control and baseline of activity. Using a type of binding reporter, loss-of-signal activity can be used to understand changes in binding as they relate to gene SLC6A3. To generalize the intended target to other relatable targets, this assay endpoint is annotated to the transporter intended target family, where the subfamily is SLC6 / Monoamine.
# Human cells are incubated for 120 minutes at 4C with [3H]BTCP (4 nM) ligand and BTCP as control inhibitor. Test Sample Requirements: Minimum for 1) Screen: 60 ul of 10 mM stock -OR- 1 mg (pre-weighed) for 10 uM final testing. 2) Dose Response: 90 ul of 10 mM stock -OR- 1 mg (pre-weighed) for a top concentration at 10 uM.
# Chain of human Dopamine Transporter (DAT), SLC6A3 (gene 6531) (Q01959 whole entry, looked up): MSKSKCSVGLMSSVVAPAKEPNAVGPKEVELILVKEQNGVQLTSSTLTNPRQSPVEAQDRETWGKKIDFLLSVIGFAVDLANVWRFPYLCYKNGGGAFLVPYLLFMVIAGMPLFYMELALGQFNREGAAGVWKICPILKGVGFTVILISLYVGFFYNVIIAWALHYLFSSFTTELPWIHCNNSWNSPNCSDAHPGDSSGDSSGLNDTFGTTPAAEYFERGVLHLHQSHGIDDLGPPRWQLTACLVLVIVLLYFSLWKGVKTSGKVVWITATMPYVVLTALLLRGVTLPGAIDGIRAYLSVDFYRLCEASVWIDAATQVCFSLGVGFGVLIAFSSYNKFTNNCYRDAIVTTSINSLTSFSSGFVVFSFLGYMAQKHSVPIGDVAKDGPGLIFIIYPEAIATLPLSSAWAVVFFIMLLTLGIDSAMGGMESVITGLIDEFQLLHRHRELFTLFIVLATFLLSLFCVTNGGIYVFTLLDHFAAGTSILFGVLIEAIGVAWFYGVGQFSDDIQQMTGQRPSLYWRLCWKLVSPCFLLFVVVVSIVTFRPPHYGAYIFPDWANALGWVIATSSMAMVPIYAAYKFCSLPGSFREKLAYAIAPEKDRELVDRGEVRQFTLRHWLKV
row,Compound,AC50
1,O=C(/C=C/c1ccc(O)cc1)CC(=O)/C=C/c1ccc(O)cc1,2890 nM (active)
2,COc1cc(CCC(=O)CC(=O)CCc2ccc(O)c(OC)c2)ccc1O,2970 nM (active)
